In PubChem BioAssay (NCI):
This is part of a sample that, as a whole, favours compounds with a hit. Of some 79,000 tested, about 15% had one in any assay. Values without a mark were called inactive. The source made the active and inactive calls. No stated cut-off is given here; in the data, active means growth inhibition above about 70%; inactive means the rest.

Legend:
[1] = NCI Yeast Anticancer Drug Screen. Data for the rad50 strain (AID 155);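 further: 0% = growth of vehicle-only cultures of the same strain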; conditions: S. cerevisiae rad50 strain growth inhibition, hits give high values
Procedure, shortened: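 Genetically altered yeast (DNA repair pathway); compound treatment; growth inhibition vs vehicle ctrl.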

[2] = NCI Yeast Anticancer Drug Screen. Data for the mec2-1 strain (AID 157); conditions: S. cerevisiae mec2-1 strain, hits give high values
Procedure, shortened: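 Yeast mec2-1 mutant treated with compound. Readout: growth inhibition vs vehicle controls.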

[3] = NCI Yeast Anticancer Drug Screen. Data for the sgs1 mgt1 strain (AID 161);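 further: 0% = growth of cultures given vehicle only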; conditions: S. cerevisiae sgs1 mgt1 strain, hits give high values
Procedure, shortened: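 Mutant yeast exposed to compound; growth scored against vehicle-only wells.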

[4] = NCI Yeast Anticancer Drug Screen. Data for the cln2 rad14 strain (AID 165);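 further: 0% = growth equal to vehicle treated cultures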; conditions: S. cerevisiae cln2 rad14 strain, hits give high values
Procedure, shortened: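 cln2 rad14 yeast strain; compound exposure; growth inhibition read vs vehicle controls.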

[5] = NCI Yeast Anticancer Drug Screen. Data for the bub3 strain (AID 167); conditions: S. cerevisiae bub3 mutant strain, hits give high values
Procedure, shortened: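 Yeast carrying a defined mutation is treated with each compound, and growth is compared with that of vehicle-exposed cells to give inhibition.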

[6] = NCI Yeast Anticancer Drug Screen. Data for the mlh1 rad18 strain (AID 175); conditions: S. cerevisiae mlh1 rad18 strain growth inhibition, hits give high values
Procedure, shortened: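 Yeast w/ defined DNA-repair lesions; compound exposure; growth vs vehicle controls → % inhibition.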

[7] = at 5.0 µM (retest, dose inferred, filed as 0.5)
[8] = at 50.0 µM (retest, dose inferred, filed as 5.0)

Structure (SMILES)	growth inhibition [1, 7]	growth inhibition [1, 8]	growth inhibition ([1]; at 50.0 µM)	growth inhibition [2, 7]	growth inhibition [2, 8]	growth inhibition ([2]; at 50.0 µM)	growth inhibition [3, 7]	growth inhibition [3, 8]	growth inhibition ([3]; at 50.0 µM)	growth inhibition [4, 7]	growth inhibition [4, 8]	growth inhibition ([4]; at 50.0 µM)	growth inhibition [5, 7]	growth inhibition [5, 8]	growth inhibition ([5]; at 50.0 µM)	growth inhibition [6, 7]	growth inhibition [6, 8]	growth inhibition ([6]; at 50.0 µM)
Cc1ccc(S(=O)(=O)Nc2ccc3c(c2)Cc2cc([N+](=O)[O-])ccc2-3)cc1	45%	60%	78% (active)	24%	58%	45.8%	42%	62%	67.2%	45%	52%	48.3%	57%	63%	59.2%	58%	69%	81.3% (active)
CCCCCCCC1SCC(=O)N1c1nncs1 (stereo not given)	-11%	96% (active)	-10.8%	0%	65%	-20.4%	0%	95% (active)	1.45%	-5%	80% (active)	3.1%	19%	95% (active)	2.9%	-10%	73% (active)	5.7%
CC(C)N=C1NS(=O)(=O)c2ccccc21	-2%	-1%	5.5%	-2%	0%	-3.75%	0%	-4%	-0.4%	0%	-2%	17.8%	-3%	-2%	21.4%	-5%	0%	2.6%
O=S(=O)(Cl)c1ccc(Br)cc1	45%	99% (active)	37.3%	68%	100% (active)	-4.55%	72% (active)	99% (active)	0.15%	21%	100% (active)	-76.1%	84% (active)	99% (active)	9.25%	28%	99% (active)	0.55%
Oc1cc2ccccc2c2ccccc12	0%	93% (active)	99.2% (active)	2%	83% (active)	99.2% (active)	4%	87% (active)	98.9% (active)	-15%	97% (active)	98.5% (active)	16%	96% (active)	99.2% (active)	6%	93% (active)	98.9% (active)
COc1ccc(/C=c2\sc3nnc(CCC(=O)Nc4cccc(C(F)(F)F)c4)n3c2=O)cc1	-2%	28%	29.9%	0%	43%	53.4%	-2%	51%	44.9%	1%	21%	22.1%	0%	38%	29.6%	-3%	47%	76.8% (active)
C=CCOc1ccc(N=NC(C#N)C#N)cc1	8%	88% (active)	98.6% (active)	5%	87% (active)	98.3% (active)	3%	88% (active)	52.7%	0%	90% (active)	58%	-2%	91% (active)	97.8% (active)	4%	93% (active)	54%
N#Cc1ccc([N+](=O)[O-])o1	11%	97% (active)	96.2% (active)	1%	98% (active)	99% (active)	9%	93% (active)	96.2% (active)	8%	59%	62.8%	7%	92% (active)	97.7% (active)	15%	99% (active)	97.9% (active)
O=[N+]([O-])c1ccc(-n2ncc3cccnc32)c([N+](=O)[O-])c1	1%	99% (active)	99% (active)	-12%	99% (active)	93.6% (active)	2%	100% (active)	99.3% (active)	-1%	98% (active)	46.9%	33%	99% (active)	92% (active)	26%	100% (active)	99.5% (active)
NS(=O)(=O)c1ccc(NC(=S)/N=C\C(C(=O)c2ccccc2)=C(\O)c2ccccc2)cc1	7%	12%	6.9%	-2%	-15%	1.7%	0%	-5%	9.8%	-19%	-18%	41.5%	3%	8%	8.15%	10%	-7%	2.15%
